CYP2C9 act: activators of human CYP2C9; recombinant CYP2C9, luciferin-H conversion, luminescence; active compounds read high; factor 1 = untreated enzyme, 0 = blocked; activation factor at 5 µM; 1.4% of 96,000 active; AID 1024;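 active means activation factor of 2 or more for CYP2C9 at a 5 µM dose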;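 further: 0 = sulfaphenazole-blocked wells and 1 = vehicle-only wells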
CYP2C9 inhib: human CYP2C9 inhibition | CYP2C9 Supersomes, luciferin-H conversion, luminescence | inhibition, % at 5 µM | 20% of 96,000 active | AID 777;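 active means blocking of liver enzyme CYP2C9 beyond about 50% at 5 µM, limit read from the data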
PLAP activator: human PLAP activation | 1.2% of 96,000 active | purified PLAP enzyme, luminescent substrate read-out; active compounds read high | AID 696 | activation fold at 20 µM; in the data active means activation fold above about 2
CYP2C19 activ: activators of human cytochrome P450 2C19; AID 1025; P33261; activation factor at 5 µM; recombinant CYP2C19, luciferin-H EGE luminescence; active compounds read high; 0 = fully inhibited enzyme, 1 = untreated enzyme; 96,000 tested, under 10 active;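 active means activation factor of at least 2 at 5 µM in the primary screen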;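 further: 0 = wells with 2.5 mM tranylcypromine and 1 = vehicle-only wells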
Target sequence (P33261 whole entry, looked up): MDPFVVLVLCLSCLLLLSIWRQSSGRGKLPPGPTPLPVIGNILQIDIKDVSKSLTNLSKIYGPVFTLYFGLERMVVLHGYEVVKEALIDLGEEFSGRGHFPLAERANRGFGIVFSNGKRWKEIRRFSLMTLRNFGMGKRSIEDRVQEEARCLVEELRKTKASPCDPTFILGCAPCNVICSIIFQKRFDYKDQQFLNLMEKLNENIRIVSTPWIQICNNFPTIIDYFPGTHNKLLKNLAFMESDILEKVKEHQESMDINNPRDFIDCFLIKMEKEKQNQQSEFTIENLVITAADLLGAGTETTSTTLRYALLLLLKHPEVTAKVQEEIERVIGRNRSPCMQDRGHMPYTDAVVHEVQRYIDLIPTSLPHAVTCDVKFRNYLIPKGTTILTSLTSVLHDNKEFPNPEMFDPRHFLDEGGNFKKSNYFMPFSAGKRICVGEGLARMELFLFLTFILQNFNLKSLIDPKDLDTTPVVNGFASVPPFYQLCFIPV
CYP2C19 inh: human CYP2C19 inhibition | P33261 | CYP2C19 Supersomes, luciferin-H EGE luminescence, 30 min | inhibition, % at 5 µM | 21% of 96,000 active;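 active means CYP2C19 inhibition above a set limit at 5 µM in the primary screen, cut at about 50% in these data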;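 further: plate controls were negative control wells for no effect and 2.5 mM tranylcypromine positive control for full effect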
Active calls of the source: *. In the library only some 31% were active in any assay of this set; here they are far more common.

SMILES	CYP2C9 act	CYP2C9 inhib	PLAP activator	CYP2C19 activ	CYP2C19 inh
CN(C(=O)C1CCOC1)c1nnc(-c2ccccn2)s1 (stereo not given)	1.1	-6	0.9	1	-4
CCc1c(C)nc2[nH]nc(NC(=O)C(F)(F)F)n2c1=O	0.9	10	0.9	1	3
CCn1c(N2CCN(C(=S)NCCc3ccccc3)CC2)nc2ccccc21	0.6	37	0.9	0.4	56*
O=C(CSc1nnc(-c2ccc(OC(F)F)cc2)o1)NCc1cccs1	0.7	34	0.9	0.4	64*
CCSCCOC(=O)C1=C(C)N(C)C(=O)NC1c1cc(OC)ccc1OC (stereo not given)	0.2	79*	1.7	0.1	93*
CCCc1n[nH]c2c1/C(=N\O)CCC2	1	-4	1	1	4
Cc1cccc(NC(=O)CN2C(=O)COc3ccc(Cl)cc32)c1	0.8	18	0.7	0.3	72*
COc1ccc(-n2nnnc2-c2cccnc2)cc1	0.8	24	0.8	0.4	55*
CC(C)(C)c1nn(-c2ccccc2)c2[nH]c(=O)c(CNCc3ccc4c(c3)OCO4)cc12	1.3	-30	2.1*	0.9	13
CCOC(=O)c1[nH]c2ccc(F)cc2c1NC(=O)C(C)N1CCc2cc(OC)c(OC)cc2C1 (stereo not given)	0	98*	1.8	0.1	91*
CCCCn1nnnc1SCC(=O)Nc1ccc(N(C)C)cc1	0.8	21	0.7	0.5	53*
COc1cccc(C2=N/C(=C\N(C)C)C(=O)O2)c1	0.7	30	1	0.4	63*
Cc1cc(Cl)c(S(=O)(=O)N2CCN(c3ccc(F)cc3)CC2)cc1OCC(=O)NC1CCCCC1	0	96*	1.7	0.2	83*
O=C(c1ccco1)N1CCN(C(c2ccccc2Cl)c2nnnn2Cc2cccs2)CC1 (stereo not given)	0.1	92*	1.5	0.1	89*
c1cnc(SCCOc2ccc3c(c2)CCC3)nc1	0.8	23	0.8	0.9	14
Cc1ccccc1Cn1cc(NC(=O)COc2ccccc2)cn1	0.6	42	0.8	0.8	21
Cc1cc(NC(=O)Cn2nnc3sc4c(c3c2=O)CCCC4)no1	0.8	21	0.8	0.9	6
c1ccc(-n2nnc3cnccc32)cc1	1	0	0.8	0.9	14
COC(=O)c1coc(-c2ccc(OC)cc2)c1C(=O)OC	0.8	19	1.1	0.4	63*
CSc1ncccc1C(=O)OCC(=O)NC(N)=O	1.3	-33	1.1	1.2	-24
CCCCN(N=Nc1nonc1OC)c1nonc1OC	0.3	73*	1.1	0.1	85*
O=C(CSc1nnc(CN2CCCCCC2=O)n1-c1ccccn1)NCC(F)(F)F	1.1	-10	1.2	1	-4
COc1c(Cl)cc(C(=O)Nc2ccccc2C(=O)O)cc1Cl	0.3	73*	1.1	1	5
C=CCn1c(C)c(C(C)=O)c(N2CCN(c3ccccc3)CC2)nc1=S	0.9	12	1	0.9	9
CCOc1ccc(NC(=O)C2CCC(C)(C(=O)O)C2(C)C)cc1 (stereo not given)	1.2	-17	0.9	1.1	-11
SMILES	CYP2C9 act	CYP2C9 inhib	PLAP activator	CYP2C19 activ	CYP2C19 inh
COc1ccc(S(=O)(=O)N(CC(=O)NC(C)C)Cc2ccccc2)cc1	0.5	50*	1.1	0.5	52*
O=C1CCC(C(=O)OCc2c(Cl)cccc2Cl)N1 (stereo not given)	1.2	-16	0.9	1.1	-9
CC(C)c1ccc(NC(=O)C2C3C=CC4(CN(CCCN5CCOCC5)C(=O)C24)O3)cc1 (stereo not given)	1.3	-25	1.1	0.9	7
CCc1c(C(=O)Nc2ccncc2)csc1C	0.2	84*	0.8	0	98*
Cc1c(NS(=O)(=O)c2ccc3c(c2)c(=O)n(C)c(=O)n3C)c(=O)n(-c2ccccc2)n1C	0.9	6	1.3	1	1
COc1ccc(OC)c(C2=NOC(C(=O)N3CCCc4ccccc43)C2)c1 (stereo not given)	2.4*	-140	1.3	0.6	41
N#Cc1ccc(Sc2nc3ccccc3[nH]2)cc1C#N	0.7	31	1.7	0.2	76*
O=C(Nc1ccc(S(=O)(=O)N2CCc3ccccc32)cc1)c1ccc2c(c1)OCO2	0.6	40	0.7	0.8	19
CC(=O)Nc1ccc(NC(=O)N2CCCCC2)cc1	0.9	9	1	1	3
Cc1ccc(C2C(C#N)=C(N)Oc3c2c(=O)n(C)c(=O)n3C)cc1 (stereo not given)	0.4	56*	0.9	0.8	17
Cc1ccc2oc(=O)c3cnn(CC(=O)NCCCOC(C)C)c3c2c1	1.1	-11	1.1	1	-2
COc1ccc(-c2nc(CSCC(=O)NCCC3=CCCCC3)c(C)o2)cc1OC	0.5	46	1.4	0.4	60*
COc1cccc(/C=N/n2c(SC)nnc2-c2ccccc2)c1O	0.5	54*	1.4	0.7	26
N#Cc1nc(Cc2cccc3ccccc23)oc1NCCCN1CCOCC1	0.8	21	1.7	0.7	26
O=C(Cc1coc2ccc3ccccc3c12)N1CCN(c2ncccn2)CC1	0.4	55*	1.3	0.4	61*
CCCCCCCC(=O)NC(Nc1ccc(S(N)(=O)=O)cc1)C(Cl)(Cl)Cl (stereo not given)	0.2	77*	1.3	0.9	15
COc1ccc(NC(=O)CC2C(=O)N(c3ccc(OC)cc3)C(=O)N2C(C)C)cc1 (stereo not given)	0.7	27	1.2	0.4	56*
COc1ccc(NC(=O)CSC2CCCCC2)cc1	0.5	51*	1.1	0	98*
O=C(C1CCC1)N1CCc2cc(S(=O)(=O)NC3CCCC3)ccc21	0.2	83*	0.9	0.3	72*
COC(=O)CCN(C1CCCCC1)S(=O)(=O)c1ccc(S(=O)(=O)N2CCCCC2)cc1	0.9	8	0.9	0.9	8
CCOC(=O)c1sc(NC(=O)CSc2nc3c(c(-c4ccc(OC)cc4)c2C#N)CCCC3)c(C#N)c1C	0.4	64*	1	0.7	30
C=CCNC(=O)C1CCN(c2c([N+](=O)[O-])cc(C(F)(F)F)cc2[N+](=O)[O-])CC1	0.8	22	0.9	0.9	14
COc1ccccc1C(=O)NC(CCSC)C(=O)OCC(=O)NC(=O)NCc1ccco1 (stereo not given)	0	97*	1	0.8	18
CCc1cc(=O)oc2cc(C)c3c(C)coc3c12	0.8	17	0.8	0.4	63*
Cc1[nH]c2ccc3c(ncn3CCC#N)c2c1C	0.9	11	1	1	2
CC(=O)Nc1ccc(NC(=O)CCCCCN2C(=O)c3ccccc3C2=O)cc1	0.1	92*	0.9	0.6	40
